According to article PMC6212790, “How bacterial xenogeneic silencer rok distinguishes foreign from self DNA in its resident genome”:
In all, about 33,000 sequences were measured (“e-score”: median about -0.037, highest 2% from about 0.34 on). Many of the other results were omitted from the sample, so the highest values are more common in it than they were.

Each sequence was assayed against T1, GST-Rok (full length) (Bacillus subtilis subsp. subtilis str. …, UniProt O34857 1-191) (assay: protein binding microarray; Rok is a gene silencer of Bacillus subtilis; high values mean tight binding). Details: protein: recombinant; tags: GST (pTH5325, pDEST15-Magic modified); dsDNA, one strand shown.
T1 sequence: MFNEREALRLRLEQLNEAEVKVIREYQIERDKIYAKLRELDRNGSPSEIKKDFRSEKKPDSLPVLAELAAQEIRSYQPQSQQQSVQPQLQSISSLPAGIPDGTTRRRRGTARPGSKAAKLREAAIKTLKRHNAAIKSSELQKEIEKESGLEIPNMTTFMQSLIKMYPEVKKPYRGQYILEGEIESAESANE
How it was run: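 Every oligonucleotide joins a 25-mer constant primer to a 35-mer variable part drawn from a de Bruijn sequence of order 10, so each non-palindromic 8-mer appears at least 32 times and each palindromic 8-mer 16 times. The preference for every 8-mer is reported as a unitless, rank-based enrichment score (E-score). This score spans 0.5 for the most favored 8-mer to −0.5 for the most disfavored.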
CTACTAAC gave a binding signal of 0.324 E-score.
Work on ATAGGTGA yielded a binding signal of 0.0572 E-score.
Work on TAATTCAA yielded a binding signal of 0.105 E-score.
AATTGTAC gave a binding signal of 0.341 E-score.
AGCTTACG showed a binding signal of -0.0197 E-score.
AATATGTC gave a binding signal of 0.106 E-score.
Sequence ATTCGAAG has a binding signal of 0.09 E-score.
For CGGCAACA, the binding signal was -0.0449 E-score.
GTATAGAA was tested, and the binding signal was 0.329 E-score.
For CCTCTTAC, the binding signal was -0.169 E-score.
ATGGTGAG gave a binding signal of -0.0135 E-score.
Sequence GGAATGTA has a binding signal of 0.103 E-score.
CTAGCGTC gave a binding signal of -0.0555 E-score.
GAACAGTA showed a binding signal of 0.264 E-score.
AGAATCTA showed a binding signal of 0.337 E-score.
With ATACTACC the binding signal was 0.36 E-score.
Sequence TTCCCCAA has a binding signal of -0.0604 E-score.
CACATCGC showed a binding signal of -0.127 E-score.
For GTAGAAGA, the binding signal was 0.247 E-score.
CTATAGAA showed a binding signal of 0.275 E-score.
Work on GAAATAAA yielded a binding signal of 0.221 E-score.
CCTAGTTA gave a binding signal of 0.209 E-score.
For TATGTAGA, the binding signal was 0.292 E-score.
Sequence AATATTAC has a binding signal of 0.239 E-score.
For CTACTTAA, the binding signal was 0.372 E-score.
For ACCAACAA, the binding signal was -0.105 E-score.
With ATACTAGA the binding signal was 0.349 E-score.
ATCGATAC showed a binding signal of 0.213 E-score.
CATACTAA gave a binding signal of 0.125 E-score.
With GGGTAGAA the binding signal was 0.359 E-score.
For AACTAATG, the binding signal was 0.339 E-score.
CCTCGATA gave a binding signal of -0.188 E-score.
Sequence CTGGAACA has a binding signal of -0.0188 E-score.
AGGCACTG gave a binding signal of -0.0252 E-score.
ACATAAGT was tested, and the binding signal was 0.127 E-score.
CCACTAAG gave a binding signal of -0.137 E-score.
ACAGTATA gave a binding signal of 0.343 E-score.
Sequence TAATTCTA has a binding signal of 0.345 E-score.
GAGATTGA showed a binding signal of 0.0297 E-score.
AGTAGTTG gave a binding signal of 0.388 E-score.
With ACAAATTC the binding signal was 0.238 E-score.
For ACTATAAT, the binding signal was 0.411 E-score.
GATACTAA was tested, and the binding signal was 0.307 E-score.
AGGAATTC was tested, and the binding signal was -0.159 E-score.
AGTAGTTC showed a binding signal of 0.413 E-score.
With CCCATTGA the binding signal was -0.11 E-score.
AACGCCCT was tested, and the binding signal was -0.11 E-score.
CGAAAAGA gave a binding signal of 0.00822 E-score.
With GGCAGCTA the binding signal was -0.0821 E-score.
AATTTATG gave a binding signal of 0.283 E-score.
In the case of GGGTAATA, the binding signal is reported as 0.234 E-score.
With AGAGTCGA the binding signal was -0.0761 E-score.
Work on CTTCATAC yielded a binding signal of 0.0169 E-score.
CCGATATA showed a binding signal of 0.297 E-score.
In the case of AACCTCAC, the binding signal is reported as -0.146 E-score.
Sequence CTATATAG has a binding signal of 0.402 E-score.
AGTCAGCC was tested, and the binding signal was -0.00495 E-score.
In the case of AAAATTAC, the binding signal is reported as 0.248 E-score.
ATATTTTG was tested, and the binding signal was 0.297 E-score.
ACACTATA gave a binding signal of 0.245 E-score.
Work on TCCACAAA yielded a binding signal of 0.0863 E-score.
Sequence ACCATCTA has a binding signal of 0.351 E-score.
For AGCTAGAA, the binding signal was 0.329 E-score.
In the case of GGTAGAGA, the binding signal is reported as 0.0752 E-score.
AGCACATG gave a binding signal of -0.117 E-score.
GATAATAA was tested, and the binding signal was 0.369 E-score.
In the case of AACTAGAT, the binding signal is reported as 0.369 E-score.
With AGTAGTGC the binding signal was 0.0725 E-score.
Sequence CTCTAGTA has a binding signal of 0.119 E-score.
In the case of CATATGTA, the binding signal is reported as 0.338 E-score.
With GAGTAGAA the binding signal was 0.202 E-score.
In the case of ATATAGCC, the binding signal is reported as -0.000533 E-score.
Sequence CGGGTACA has a binding signal of 0.154 E-score.
ATTATCTC gave a binding signal of -0.0512 E-score.
ATGTAGTC gave a binding signal of 0.162 E-score.
Work on GCAGTAGA yielded a binding signal of 0.342 E-score.
AGATTAAC showed a binding signal of 0.181 E-score.
For ACATGTAT, the binding signal was 0.167 E-score.
Work on ACTACTTA yielded a binding signal of 0.432 E-score.
CTTCTTTC showed a binding signal of 0.0125 E-score.
Sequence AGAAAAAG has a binding signal of 0.0648 E-score.
For ACAAAATC, the binding signal was -0.0365 E-score.
With AGACTACC the binding signal was 0.249 E-score.
ACCAGCCG showed a binding signal of 0.0494 E-score.
Sequence AAACAGGA has a binding signal of 0.00183 E-score.
Sequence ACTAACTC has a binding signal of 0.12 E-score.
For GTATACAA, the binding signal was 0.308 E-score.
Sequence CGTTTGTC has a binding signal of -0.0759 E-score.
Sequence ACTTGTCT has a binding signal of -0.00713 E-score.
For GTTCTTAA, the binding signal was 0.122 E-score.
ATAAATAG gave a binding signal of 0.322 E-score.
Work on GGACGCTA yielded a binding signal of 0.000145 E-score.
In the case of CTTAAAAG, the binding signal is reported as -0.119 E-score.
CTTACTAC gave a binding signal of 0.169 E-score.
